Reference: ChEMBL document CHEMBL3988442, “University of Dundee, Small-Polar-MMV Screening Library” (2021)
The campaign covered roughly 53,000 compounds. About 900 (1.7%) showed an effect of 50% or more. The sample holds strong results, similar compounds and a random draw of the others, so the mix is not that of the screen.

Test system: Mycobacterium tuberculosis
Assay: Cornell - Phenotypic assay to identify agents that inhibit growth of Mycobacterium tuberculosis
Assay type: functional
Set-up: scale not given: direction of the effect not stated beside the values
Details: 10 mM as filed; unlikely as a test dose

SMILES	Percent Effect [%]
Cc1nc(C)n(CC2CCCN2Cc2nc3ccccc3c(=O)[nH]2)n1 (stereo not given)	-38.81
CN1CCN(c2nsc(-c3ccccc3)c2C#N)CC1	72.37
Cc1cccc(Nc2ccc(C3CCN(Cc4ncc[nH]4)CC3)nc2)n1	12.85
Cc1nc(NCC2CC2)nc2c1COCC21CCN(CC(=O)N(C)C)C1 (stereo not given)	-16.56
CC(C)Cn1nc(-c2ccc(C(=O)O)cc2)cc1-c1ccc(F)cc1	92.09
CC(C)Oc1cccc(C(O)CNC(=O)Nc2cccs2)c1 (stereo not given)	105
COc1cccc(CC(C)NC(=O)NC(C)C)c1 (stereo not given)	44.88
CS(=O)(=O)N[C@@H]1CN(C(=O)c2cnccn2)[C@@H]2CCCO[C@@H]21	-34.02
O=C(C[S+]([O-])Cc1csc(C2CCCC2)n1)NC1CCCC1 (stereo not given)	8.301
CCc1ccc(C(COC)NC(=O)c2ccc(F)c(NC(C)=O)c2)o1 (stereo not given)	-34.26
CN(C)Cc1cnn(-c2ccccc2C(=O)NCCC2CCCN2C)c1 (stereo not given)	17.58
CC(C)CNC(=O)CNC(=O)c1nc(Cc2c(Cl)cccc2Cl)no1	50.66
CC(NC(=O)Cc1ccccc1F)C(=O)N1CCS(=O)(=O)CC1 (stereo not given)	19.17
COc1ccc2[nH]c(CNc3cc(C4CCNCC4)nc(C)n3)cc2c1	70.58
Cc1noc(CCCC(=O)Nc2ncccc2Br)n1	-30.93
CN1N=C(C(=O)N2CCCCC2)S(=O)(=O)c2ccccc21	-10.66
Cc1cnc(CN(C)Cc2cccc(OC(F)(F)F)c2)cn1	-8.651
Cc1cc(NC(=O)NCc2ccncc2)ccc1OC(C)C	88.24
Cc1nn2c(NC(=O)CSc3nccn3C)csc2nc1=O	-11.03
CC(C)N1CC2(CCCN(c3ccccn3)C2)CCC1=O (stereo not given)	8.106
CCOCC1CCN(C(=O)C(c2ccccc2F)N(C)C)CC1 (stereo not given)	28.27
CCOC(=O)NCCC(O)c1ccoc1 (stereo not given)	23.86
Cc1nc[nH]c1CN1CCCC12CCN(c1nc3ccccc3s1)CC2	-4.142
CC(C)N(Cc1ccc(Cl)c(Cl)c1)C(=O)CCn1cncn1	29.65
COc1ccc(N2CCN(C(=O)C3CN(C)C(=O)N3)CC2(C)C)cc1 (stereo not given)	2.102
Cc1noc(C(C)Nc2ccc(N3CCOCC3)cc2C)n1 (stereo not given)	61.87
Cc1cc(C)n(CCNCc2cc(-c3ccc(Cl)cc3)c[nH]c2=O)n1	-2.359
Cc1nc(N2CCOCC2)nc(C)c1NC(=O)Cc1ccc(Cl)cc1	-26.81
CC(C)CNc1nc(C(=O)/N=c2\[nH]nc(C(C)(C)C)s2)cs1	4.379
O=C(c1ccccc1F)N1CC[C@@H]2CN(c3ncccn3)CCO[C@@H]2C1	12.82
